About 79,000 compounds went through this panel and 15% of them were active in at least one assay; those are over-represented in the sample as a whole. A number with no mark means an inactive call. Active and inactive are the calls of the source. No stated cut-off is given here; in the data, active means growth inhibition above about 70%; inactive means the rest.
Experiments:
[1] = NCI Yeast Anticancer Drug Screen. Data for the rad50 strain (AID 155);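 further: 0% = growth of vehicle-only cultures of the same strain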; conditions: S. cerevisiae rad50 strain growth inhibition; at 50.0 µM; hits give high values
Summary of the method: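 DNA repair mutant yeast, compound exposure, growth read-out; inhibition is taken relative to vehicle.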

[2] = NCI Yeast Anticancer Drug Screen. Data for the mec2-1 strain (AID 157); conditions: S. cerevisiae mec2-1 strain, at 50.0 µM, hits give high values
Summary of the method: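 Vehicle-treated cultures served as reference for growth inhibition of compound-exposed mec2-1 yeast.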

[3] = NCI Yeast Anticancer Drug Screen. Data for the sgs1 mgt1 strain (AID 161);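 further: 0% = growth of cultures given vehicle only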; conditions: S. cerevisiae sgs1 mgt1 strain, at 50.0 µM, hits give high values
Summary of the method: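 Inhibition of yeast growth, normalised to vehicle-treated controls, is reported for a strain bearing genetic alterations in DNA damage repair.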

[4] = NCI Yeast Anticancer Drug Screen. Data for the cln2 rad14 strain (AID 165);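 further: 0% = growth equal to vehicle treated cultures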; conditions: S. cerevisiae cln2 rad14 strain, at 50.0 µM, hits give high values
Summary of the method: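 Each compound was tested on cln2 rad14 yeast. Inhibition of growth was calculated against vehicle-exposed controls.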

[5] = NCI Yeast Anticancer Drug Screen. Data for the bub3 strain (AID 167); conditions: S. cerevisiae bub3 mutant strain, at 50.0 µM, hits give high values
Summary of the method: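 In this screen, a yeast mutant lacking normal mitotic checkpoint function is challenged with compound. Relative growth versus vehicle gives the inhibition value.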

[6] = NCI Yeast Anticancer Drug Screen. Data for the mlh1 rad18 strain (AID 175); conditions: S. cerevisiae mlh1 rad18 strain growth inhibition; at 50.0 µM; hits give high values
Summary of the method: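 Vehicle-treated cultures served as the reference for growth inhibition in a yeast strain carrying DNA damage repair alterations exposed to each compound.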

Row | SMILES | growth inhibition [1] | growth inhibition [2] [%] | growth inhibition [3] | growth inhibition [4] [%] | growth inhibition [5] [%] | growth inhibition [6]
1 | Cc1ccc(S(=O)(=O)NC(=O)Nc2c(-c3nc4ccccc4s3)[n+]([O-])c3ccccc3[n+]2[O-])cc1 | 27.8% | 5.5 | 15.2% | 30.4 | 10.1 | 18.9%
2 | O=C1CC2CC1C1C(=O)OC(=O)C21 (stereo unspecified) | -6.8% | 5.95 | -6.7% | -1.6 | -6.9 | -8.6%
3 | C=CC(CCCC(C=C)OC(C)=O)OC(C)=O (stereo unspecified) | 2.2% | -4.95 | -0.65% | -18.1 | 5.6 | 5.5%
4 | CNC(=O)Nc1ccc(Cl)cc1C(=O)O | -26.2% | 2.45 | -15.7% | -72.2 | -13.7 | -7.45%
5 | CCC1=NS(=O)(=O)c2c(ncn2C)N1 | 11% | 8.55 | -5.6% | 11.3 | 0.15 | 1.35%
6 | N#CC(C(=O)C(N)=O)c1nc2ccccc2s1 (stereo unspecified) | 20.2% | 9.45 | 19.4% | 5.8 | -9.5 | 2.25%
7 | N#C/C(=C\c1cccnc1)c1ccc(Br)cc1 | 59.4% | 36.4 | 41.8% | 14.3 | 43.5 | 70% (active)
8 | Cn1cnnc1Sc1c([N+](=O)[O-])ncn1C | -3.3% | -5.25 | -5% | 22.5 | 15.6 | -11.6%
9 | CCN(CC)C(=O)CN | 8.9% | 0.6 | 9.1% | -3.05 | 3.3 | -8.15%
10 | CC(=O)Nc1cccc([N+](=O)[O-])c1 | 8.25% | -10.3 | 8.65% | -7.85 | -2.7 | -19.6%
11 | CCC(Br)C(=O)Nc1ccccc1C (stereo unspecified) | 27% | 3.25 | 6.75% | -14.2 | 20.6 | 0.4%
12 | COc1ccccc1/C=C1/Sc2scc(CC(=O)Nc3ccccc3)[n+]2C1=O | 8.9% | 4 | 23.6% | 17.7 | -4.7 | 24.8%
13 | COc1ccc(CCNC(=O)CCC2CCN(CCc3ccc(OC)c(OC)c3)CC2)cc1OC | 16.2% | -2.05 | 1.65% | 22.4 | -1.5 | 3.6%
14 | CC(C)(C)c1ccc(Sc2cccc3c2C(=O)c2c(Cl)cccc2C3=O)cc1 | -11.3% | -4.1 | -27.1% | -8.1 | 0.55 | -0.85%
15 | Cc1ccc(CCOC(=O)Nc2ccccc2)cc1 | -7.55% | 6.4 | -3.25% | -13.1 | 1.8 | 17.2%
16 | CC(C)(c1cccs1)c1cscc1C(=O)O | -0.85% | -6.8 | -13.3% | -28.8 | -9.35 | 16.7%
17 | S=C(NC1CCCCC1)N1CCC(CCCC2CCN(C(=S)NC3CCCCC3)CC2)CC1 | -42.8% | -31.2 | -44.5% | -1.05 | -41.8 | -46.2%
18 | Cc1ccc(-n2c(=S)n(-c3ccccc3C)c3nc4ccccc4nc2/c3=N\Nc2ccccc2)cc1 | -6.85% | 3.5 | -14.8% | -16.1 | 1.3 | -22.1%
19 | CC1(C)C(=O)N=C(N)N1C(=O)OCc1ccccc1 | -11.9% | -4.45 | -6.6% | 13.8 | -10 | -17.5%
20 | Cc1cc(C)n2ncc(Br)c2n1 | 26.2% | 13.1 | 14.2% | -35 | 12.9 | 8.15%
21 | Cc1[nH]nc(C(=O)O)c1[N+](=O)[O-] | 35.6% | 11.3 | 20.2% | -25.7 | -3.2 | 8.2%

Row | SMILES | growth inhibition [1] | growth inhibition [2] [%] | growth inhibition [3] | growth inhibition [4] [%] | growth inhibition [5] [%] | growth inhibition [6]
22 | NC(Cc1ccccc1CP(=O)(O)O)C(=O)O (stereo unspecified) | -46.8% | -41.1 | -16.4% | -4.9 | -29.9 | -44.2%
23 | O=C(Nc1ccccc1O)c1ccc(Cl)c(Cl)c1 | -7.6% | 32 | 33.2% | -23.2 | 49 | 36.2%
24 | CN(C)c1ccc(C(=C2C=CC(=[N+](C)C)C=C2)c2c(O)c(S(=O)(=O)[O-])cc3cc(S(=O)(=O)O)ccc23)cc1 | 1.4% | -21.5 | -41.5% | 15.1 | -14.6 | 27.1%
25 | Clc1cccc[n+]1CCc1ccccc1 | 9.4% | 22.9 | 5.3% | -4.55 | 7.55 | 44%
26 | CC1(C)C(N2CCOCC2)CS1(=O)=O (stereo unspecified) | 1.75% | -5.2 | -1.5% | -24.2 | -15.7 | 3.25%
27 | [O-]c1c[n+](CCCC[n+]2cc([O-])on2)no1 | -5.4% | -32.8 | -13.3% | 3.55 | -60.7 | -1.95%
28 | O=C(O)/C=C/C(=O)Nc1cc(Cl)cc2c1-c1c(Cl)cc(Cl)cc1C2O (stereo unspecified) | 83.7% (active) | 54 | 84% (active) | -5.45 | 11.3 | 51.9%
29 | CN(C)c1ccc(/C=C(\C#N)c2ccc(F)cc2F)cc1 | 0.4% | -2.75 | -3.4% | -9.05 | -5.25 | -23.9%
30 | c1ccc2c(c1)C[N+]1(CCCCCC1)C2 | 7% | 6.05 | 11% | -10.3 | 1.05 | 10.7%
31 | Cc1cc2nc3c(C(OC4OC(CO)C(O)C(O)C4O)C(O)CO)nn(-c4ccccc4)c3nc2cc1C (stereo unspecified) | -23% | -13.8 | -35.1% | 0.25 | -26.9 | 0.75%
32 | Cc1ccc(S(=O)(=O)OCC2OC(C)(C)OC2COS(=O)(=O)c2ccc(C)cc2)cc1 (stereo unspecified) | 25% | -5.65 | 6.7% | -38.6 | 6.2 | 10.3%
33 | N#Cc1c(-c2ccccc2)c(C#N)c(=O)n(N)c1N | -6.7% | -0.8 | 7.35% | 2.5 | 23.1 | 16.9%
34 | CC(C)(C)c1ccc(S(=O)(=O)/C=C/c2ccccc2)cc1 | -2.4% | 35 | -9.3% | 26.1 | 4.1 | 6.3%
35 | CCCCCCCCCCCCCCCCCCCl | 4.9% | 6.6 | 0.05% | -31.1 | 5.7 | 28.4%
36 | N[C@@H]1c2c(Br)sc(N3CCOCC3)c2C(=O)[C@@H]1O | 10.8% | -10.4 | 4.1% | -18.6 | 5.4 | -31.6%
37 | Cc1ccnc(NS(=O)(=O)c2ccc(N=Cc3ccccc3O)cc2)n1 | -28.4% | -20.1 | -13.9% | -40.4 | -36.2 | -0.5%
38 | CCCCCCCCCCCCCC(=O)OCC(CCS(=O)(=O)O[C@H]1CC[C@@]2(C)C(=CC[C@@H]3C2CC[C@]2(C)C(=O)CCC32)C1)OC(=O)CCCCCCCCCCCCC (stereo partly specified) | -32.8% | -30.9 | -15.3% | -26.6 | -22.2 | -23.6%
39 | Cc1ccc2c(c1)C1(c3ccc(Cl)c(Cl)c3)Oc3ccc(C)cc3C(c3ccc(Cl)c(Cl)c3)(O2)O1 | 4.1% | 5.15 | -6.7% | 2.15 | 3.65 | -3%
40 | CC(C)CC(NS(=O)(=O)Cc1ccccc1)C(=O)NN (stereo unspecified) | -26.9% | -13.6 | -3.85% | 11.2 | 7.5 | -22.1%
41 | COC(=O)NS(=O)(=O)CC(=O)c1ccccc1 | 10.2% | -0.3 | -1.55% | 8.9 | 1.3 | 9.9%

Reference: PubChem BioAssay (NCI)
